ALDH1A1 inh = ALDH1A1 (human) enzyme inhibition; P00352; Purified ALDH1A1, NADH fluorescence, propionaldehyde substrate; Potency, µM (highest dose often 75.3 µM), inactives show at the highest dose activity, negative = inhibition, actives largely listed as inhibitors; hit rate 7.3% among 220,000; AID 1030;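 also: potency is read from the fitted curve at half-maximal effect; plate controls were no enzyme wells and a reference inhibitor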
PNC inhibitor = inhibitors of perinucleolar compartment assembly; activity change (PNC), negative = inhibition, % at 10 µM; hit rate 3.1% among 140,000; PC3M PTB-GFP, PNC prevalence imaging, 16 h; active compounds read low;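 active = readout at or below -70, meaning at least 70% loss of cells showing the perinucleolar compartment, a nuclear body marking cancer cells; inconclusive = readout between -30 and a set limit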;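 also: plate controls were DMSO wells for no effect and camptothecin positive control wells for full effect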
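PC3M cells stably expressing PTB-GFP, 750–1000 cells/well, treated 16 h at 37 °C with compound (23 nl of library stock), in duplicate. After paraformaldehyde fixation and Hoechst stain, imaged at 20x; PNC prevalence scored by image analysis.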
JMJD2E inh = inhibitors of human JMJD2E histone demethylase. B2RXH2. JMJD2E catalytic domain, FDH-coupled NADH fluorescence (FDH is formaldehyde dehydrogenase). Potency, µM (titrated, usually from 57.1 µM), inactives show at the top dose activity change, negative = inhibition, hits mostly inhibitors. hit rate 1.6% among 230,000. AID 2147;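 also: potency is read from the fitted curve at half-maximal effect; 0% = wells with enzyme and -100% = buffer wells without enzyme; nearly all actives have a fitted effect of over 50% in size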
Target sequence (B2RXH2 1-337 limits assumed): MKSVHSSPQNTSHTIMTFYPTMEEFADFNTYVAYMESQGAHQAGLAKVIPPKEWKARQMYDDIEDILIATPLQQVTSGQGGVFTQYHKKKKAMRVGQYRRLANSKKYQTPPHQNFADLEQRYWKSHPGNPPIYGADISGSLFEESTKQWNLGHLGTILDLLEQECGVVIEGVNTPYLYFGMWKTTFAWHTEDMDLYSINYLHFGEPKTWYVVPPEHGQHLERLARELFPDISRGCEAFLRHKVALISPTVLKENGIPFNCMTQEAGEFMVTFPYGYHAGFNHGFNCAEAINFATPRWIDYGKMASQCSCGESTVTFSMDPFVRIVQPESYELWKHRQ
HPGD inh = HPGD (human) dehydrogenase inhibition; P15428; purified HPGD, NADH fluorescence kinetic, PGE2 substrate; Potency, µM, without a hit: at the highest dose activity change, negative = inhibition, most hits filed as inhibitors; hit rate 4.3% among 150,000; also: potency is read from the fitted curve at half-maximal effect
Target sequence (P15428 whole entry, looked up): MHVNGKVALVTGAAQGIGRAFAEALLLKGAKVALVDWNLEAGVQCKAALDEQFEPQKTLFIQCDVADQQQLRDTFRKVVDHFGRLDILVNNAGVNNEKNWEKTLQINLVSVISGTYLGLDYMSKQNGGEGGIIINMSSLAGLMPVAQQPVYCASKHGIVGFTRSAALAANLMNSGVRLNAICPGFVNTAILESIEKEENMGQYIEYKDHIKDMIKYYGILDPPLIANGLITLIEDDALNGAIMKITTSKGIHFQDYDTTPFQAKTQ
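NADH formation kinetics: reaction with 30 uM PGE2 and 1 mM NAD+ (final), 20 nM enzyme, Tris-HCl pH 8 with Tween 20, after 15 min compound preincubation at room temperature. Fluorescence change, last versus first of five reads.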
Active calls of the source: *; ? = inconclusive; · = not tested or not shown; [ ] = dose if it differs, or a comment. The list is not random: actives were taken first. Their share in the collection is about 11%. Unless noted, calls follow the shape of the dose curve; as a rule, active = well fitted inhibition curve with a large enough effect (not every such curve was filed as active); inconclusive = small, poorly fitted or top-dose-only effect, or another doubt; inactive = no such curve, though single readings can be large or run the other way. Unless noted, % is scaled to controls: 0 for no effect and ±100 for the full control effect.

SMILES	ALDH1A1 inh	PNC inhibitor	JMJD2E inh	HPGD inh
Cc1ccc(NC(=S)NCc2cccs2)cc1	-6.7%	11.5	-2.3%	28.2µM*
CCN(CC)c1ccc(CN(C(=O)c2ccco2)C2CCS(=O)(=O)C2)cc1 (configuration not stated)	22.4µM*	?	-4.9%	-4.6%
CC(C)(C)C(O)CN1CCCC1 (configuration not stated)	9.2%	·	10.5%	·
Cn1nnc(NC(=O)c2ccccc2)n1	7.6%	-95.3*	2.9%	1.8%
Cc1cc(C=C2C(=O)c3ccccc3C2=O)c(C)n1-c1cccc(C(=O)O)c1	10µM*	·	-2.1%	·
O=C(NNC(=S)NC(=O)c1cccs1)c1ccc(NC(=O)c2ccccc2)cc1	?	-26.1	?	-15.1%
COc1cccc(C(=O)Oc2cc3c4c(c2)C(C)=CC(C)(C)N4C(=O)C3=O)c1	8.91µM*	46.7	2.0%	28.2µM*
C=CCN1C(=O)C(O)(CC(=O)c2ccc(-n3cccc3)cc2)c2ccccc21 (configuration not stated)	0.501µM*	?	-26.7%	-16.9%
Cc1sc(NC(=O)C2CCCO2)c(C#N)c1C (configuration not stated)	25.1µM*	-92.4*	?	-26.8%
CC1=C(C(=O)Nc2ccccn2)C(c2ccc(Cl)cc2)NC(=S)N1 (configuration not stated)	3.55µM*	·	?	·
CN1C(=O)CC(C(=O)Nc2ccccc2F)SC1=Nc1ccc2c(c1)OCO2 (configuration not stated)	3.1%	·	7.5%	·
O=C1C=C(Nc2ccc(Cl)cc2)CC(c2ccc(Cl)cc2)C1 (configuration not stated)	-6.7%	4.2	?	31.6µM*
O=C(N/N=C/c1ccc2c(c1)OCO2)c1cc(-c2ccccc2Cl)nc2ccccc12	?	-18.4	?	?
Cc1ccc(C)c(NS(=O)(=O)c2cc(C(N)=O)ccc2C)c1	-2.3%	-80.7*	4.8%	-10.9%
CCCN(CCC)CCCNC(=O)CN1C(=O)CSc2ccc(S(=O)(=O)N3CCOCC3)cc21	-3.3%	·	-2.2%	·
COCCN1C(=O)C(O)=C(C(=O)c2cccs2)C1c1ccccc1 (configuration not stated)	2.4%	63.3	-2.0%	-4.7%
CC(C)c1nc2sc3c(=O)[nH]c(=S)[nH]c3c2c2c1CCCC2	·	·	2.4%	·
CCN(CC)CCCN(Cc1cc2cc3c(cc2[nH]c1=O)OCO3)C(=S)Nc1ccc(OC)cc1	-8.2%	·	?	·
CCOC(=O)N1CCc2c(sc(NC(=O)CN3CCOCC3)c2C(=O)Nc2ccccc2)C1	?	·	-6.9%	·
COCCCn1c(SCC(=O)NC2CCCC2)nnc1-c1ccco1	12.6µM*	-106.7*	-5.9%	-14.5%
CCOc1ccc(CSCCNC(=S)Nc2ccccc2)cc1	2.7%	-92.0*	-10.7%	-9.6%
Cn1c(=O)oc2cc(S(=O)(=O)N3CCCC(C(=O)NC4CCCc5ccccc54)C3)ccc21 (configuration not stated)	2.8%	-1.5	7.2%	?
Cc1cccc(C)c1NC(=S)NCc1ccncc1	-13.0%	·	-4.3%	·
O=C(c1ccncc1)N1CCN(C(=O)c2ccco2)CC1	-3.4%	-3.7	3.7%	-15.3%
Cc1cc(/C=c2\sc3nc4ccccc4n3c2=O)c(C)n1-c1ccc(C(=O)O)cc1	?	·	-26.3%	·
SMILES	ALDH1A1 inh	PNC inhibitor	JMJD2E inh	HPGD inh
Cc1ccc(-c2cc(C(=O)O)c3cc(Br)ccc3n2)o1	?	-27.9	?	?
Cc1nonc1CC(=O)N1CCc2c([nH]c3ccccc23)C1c1ccccc1F (configuration not stated)	?	·	-9.9%	·
COc1cccc(-n2c(CN3CCN(c4cccc(C)c4)C(C)C3)nc3ccc([N+](=O)[O-])cc3c2=O)c1 (configuration not stated)	?	?	-15.4%	-8.4%
COc1ccc(C(=O)c2c(C)c3cc(C)ccc3n2CC(O)CN2CCOCC2)cc1 (configuration not stated)	11.2µM*	?	-1.1%	-29.5%
O=C(CSc1nncs1)N1c2ccccc2Sc2ccccc21	10µM*	-18.4	1.3%	-7.6%
c1c2c(cc3sc(N4CCCCC4)nc13)OCO2	22.4µM*	2.0	-4.4%	22.4µM*
CCCSc1nc2cc(C)c(C)cc2n1CC(C)O (configuration not stated)	-3.3%	·	1.7%	·
O=C(CC1S/C(=N/N=C/c2ccco2)NC1=O)Nc1cccc(Cl)c1Cl (configuration not stated)	-13.2%	·	-1.0%	·
COCCCNC(=O)Cn1c(=O)n(Cc2ccc(C(=O)NCCc3ccc(OC)c(OC)c3)cc2)c(=O)c2ccccc21	0.3%	·	-3.1%	·
CC(C)(C)Nc1ncnc2c1cnn2-c1ccccc1	-2.3%	?	-11.4%	25.1µM*
Cc1cc(NC(=O)CN2C(=O)CC(c3ccco3)Sc3ccccc32)no1 (configuration not stated)	14.1µM*	-22.9	9.1%	-5.0%
COc1ccc(CCNC(=O)CNC(=O)Cn2ccc3ccccc3c2=O)cc1OC	·	·	-12.0%	·
Cc1ccc(S(=O)(=O)c2c(C)nn(C(C)(C)C)c2OC(=O)CC(C)C)cc1	-7.9%	·	-1.2%	·
COc1ccc(CCNC(=O)NC2CCCCC2)cc1OC	1.5%	-80.9*	6.0%	-10.3%
CCOC(C)=O	?	·	·	-6.9%
O=C(NC(=S)Nc1ccccc1N1CCCC1)c1ccc(F)cc1	7.51µM*	·	-0.9%	·
O=C(CSc1nc2c(c(=O)n1-c1ccc(Br)cc1)SCC2)NCC1CCCO1 (configuration not stated)	?	77.3	5.8%	-15.0%
C[C@H](NC(=O)N1CCc2nc(-c3ccccc3)c3c(c2C1)CO[C@@H](C)C3)c1ccccc1	0.8%[13.5 µM]	·	18.1%[11.4 µM]	-5.5%
Cn1nnnc1SCC(=O)Nc1ccc(S(=O)(=O)N2CCOCC2)cc1	?	·	2.4%	·
Cc1ccc(S(=O)(=O)N(CCCO)CC(O)CON=C2c3ccccc3-c3ccccc32)cc1 (configuration not stated)	8.91µM*	32.2	-24.0%	-9.5%
S=C(NCc1cccs1)Nc1ccccc1	?	40.3	-16.2%	12.6µM*
CCCCc1nc2c(c3c1C[C@H](C)OC3)CN(C(=O)NCCCC(=O)OCC)CC2	9.4%[13.5 µM]	·	-5.4%[11.4 µM]	-4.6%
Cc1cccn2cc(CNC(=O)C3CCCCC3)nc12	2.5%	-100.0*	?	?
Cc1ccc(-n2nc(C)c3c2OC(N)=C(C#N)C3c2ccc(C)o2)cc1 (configuration not stated)	1.58µM*	46.0	25.1µM*	-25.1%
O=C(NNS(=O)(=O)c1ccc2ccccc2c1)C1CCN(Cc2ccccc2)CC1	-0.5%	11.6	-5.1%	1.5%
O=C(NCC(c1ccco1)N1CCCCC1)c1ccc2c(c1)S(=O)(=O)c1ccccc1C2=O (configuration not stated)	12.6µM*	·	?	·
COc1ccc(NC(=O)CN2CCN(S(=O)(=O)c3ccc(Cl)cc3)CC2)cc1	18.9µM*	51.2	-2.2%	-3.2%
N#CC1=C(N)Oc2cc(N)ccc2C1c1ccc(F)cc1 (configuration not stated)	-13.3%	?	?	-19.6%
